The results in this text go back to ChEMBL document CHEMBL3988442, “University of Dundee, Small-Polar-MMV Screening Library” (2021).

Design in all cases: scale not given: direction of the effect not stated beside the values
Experiment [1] concerns the target Protein translocase subunit SecA (Escherichia coli (strain K12)) (UniProt P10408). As to the kind of experiment: Assay to Identify E. coli SecA ATPase Inhibitors. To be noted: 30 µM. Format: functional.
In experiment [2] the target is T1, Ubiquitin-activating enzyme e1, putative (Leishmania donovani (strain BPK282A1)) (UniProt E9BSI1).
T1 sequence (whole entry): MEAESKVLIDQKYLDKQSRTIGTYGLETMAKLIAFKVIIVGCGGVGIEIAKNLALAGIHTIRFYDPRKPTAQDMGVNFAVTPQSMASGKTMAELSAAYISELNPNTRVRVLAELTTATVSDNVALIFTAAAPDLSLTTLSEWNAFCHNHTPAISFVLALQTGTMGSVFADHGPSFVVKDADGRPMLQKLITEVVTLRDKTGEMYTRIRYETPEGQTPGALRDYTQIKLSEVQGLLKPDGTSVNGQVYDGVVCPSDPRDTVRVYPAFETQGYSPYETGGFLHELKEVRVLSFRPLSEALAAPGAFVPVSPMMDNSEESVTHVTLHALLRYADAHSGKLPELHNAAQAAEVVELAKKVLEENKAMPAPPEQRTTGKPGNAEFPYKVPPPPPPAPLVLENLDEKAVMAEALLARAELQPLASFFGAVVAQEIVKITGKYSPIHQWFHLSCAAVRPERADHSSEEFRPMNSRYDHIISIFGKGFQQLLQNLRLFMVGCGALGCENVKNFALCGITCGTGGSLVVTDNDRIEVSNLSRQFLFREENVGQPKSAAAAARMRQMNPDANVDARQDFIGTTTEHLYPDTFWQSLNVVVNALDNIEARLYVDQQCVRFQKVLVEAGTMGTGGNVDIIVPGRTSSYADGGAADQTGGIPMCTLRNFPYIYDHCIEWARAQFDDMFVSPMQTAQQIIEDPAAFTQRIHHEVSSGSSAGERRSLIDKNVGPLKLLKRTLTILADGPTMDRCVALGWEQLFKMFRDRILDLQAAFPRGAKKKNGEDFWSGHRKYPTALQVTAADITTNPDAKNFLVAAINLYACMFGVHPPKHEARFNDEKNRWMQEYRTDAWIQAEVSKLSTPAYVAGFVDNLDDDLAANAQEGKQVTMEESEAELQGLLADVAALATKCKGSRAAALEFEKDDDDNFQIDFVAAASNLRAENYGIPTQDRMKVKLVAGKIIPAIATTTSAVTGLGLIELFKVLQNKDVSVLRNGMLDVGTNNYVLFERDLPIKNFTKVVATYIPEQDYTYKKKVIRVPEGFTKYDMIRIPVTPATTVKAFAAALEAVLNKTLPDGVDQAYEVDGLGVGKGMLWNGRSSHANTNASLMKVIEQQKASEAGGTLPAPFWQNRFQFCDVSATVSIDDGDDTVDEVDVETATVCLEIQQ
As to the kind of experiment: Leishmania donovani Ubiquitin Activating Enzyme (LdE1). Format: functional. As to conditions: 30 µM.

Experiment [3] addresses AMP-activated protein kinase, AMPK (Homo sapiens) (UniProt P54646+O43741+P54619+Q9UGJ0+Q9Y478+Q13131+Q9UGI9). As to the kind of experiment: AMP-dependent Kinase enzyme assay. An in vitro enzyme assay that detects ADP turnover that is directly proportional to AMPK activity. This uses naive AMPK that is activated during the assay with MK-8722. Format: functional. As to conditions: 30 µM.

In experiment [4] the target is Sialic acid-binding Ig-like lectin 9 (Homo sapiens) (UniProt Q9Y336). The experiment in a line: Hs-Siglec9 ALPHAscreen SOP 20170721. To be noted: 10 µM.
Sialic acid-binding Ig-like lectin 9 (Homo sapiens), sequence (Q9Y336 whole entry): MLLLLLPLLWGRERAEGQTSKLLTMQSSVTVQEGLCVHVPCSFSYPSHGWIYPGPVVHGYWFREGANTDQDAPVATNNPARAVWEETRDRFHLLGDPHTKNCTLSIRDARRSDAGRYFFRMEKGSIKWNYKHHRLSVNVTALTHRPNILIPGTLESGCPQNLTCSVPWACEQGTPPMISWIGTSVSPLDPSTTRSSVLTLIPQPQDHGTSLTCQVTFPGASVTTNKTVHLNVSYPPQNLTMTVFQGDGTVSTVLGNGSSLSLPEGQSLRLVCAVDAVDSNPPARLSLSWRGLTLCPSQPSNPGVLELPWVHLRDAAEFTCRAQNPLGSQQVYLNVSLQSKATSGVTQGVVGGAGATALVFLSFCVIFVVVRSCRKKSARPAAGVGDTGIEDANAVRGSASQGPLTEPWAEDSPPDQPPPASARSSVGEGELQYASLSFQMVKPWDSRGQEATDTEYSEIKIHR
The next experiment deals with Trypanosoma cruzi. As to the kind of experiment: Trypanosoma cruzi phosphomannomutase and mannose-1-phosphate guanylyltransferase assay. In kind it is functional. To be noted: 10 µM.
Experiment [5] has as its target T2, Arginase-2, mitochondrial (Homo sapiens) (UniProt P78540).
T2 sequence (whole entry): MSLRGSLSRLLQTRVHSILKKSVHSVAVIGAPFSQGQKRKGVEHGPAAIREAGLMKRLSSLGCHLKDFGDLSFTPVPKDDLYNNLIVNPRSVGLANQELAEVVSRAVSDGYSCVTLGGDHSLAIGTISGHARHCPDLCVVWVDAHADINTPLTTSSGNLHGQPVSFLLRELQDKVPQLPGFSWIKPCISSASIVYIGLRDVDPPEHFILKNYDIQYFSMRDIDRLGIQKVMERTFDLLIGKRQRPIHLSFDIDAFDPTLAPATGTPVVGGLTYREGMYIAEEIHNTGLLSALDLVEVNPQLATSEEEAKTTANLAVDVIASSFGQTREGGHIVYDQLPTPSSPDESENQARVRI
The experiment in a line: in vitro enzyme assay to detect the production of urea directly proportional to the activity of Arginase II. Further: in the data most compounds retested in dose-response had high values. Format: functional. To be noted: 33.3 µM.

The target of experiment [6] is T3, Proteasome subunit beta (Trypanosoma cruzi) (UniProt O96673).
T3 sequence (whole entry): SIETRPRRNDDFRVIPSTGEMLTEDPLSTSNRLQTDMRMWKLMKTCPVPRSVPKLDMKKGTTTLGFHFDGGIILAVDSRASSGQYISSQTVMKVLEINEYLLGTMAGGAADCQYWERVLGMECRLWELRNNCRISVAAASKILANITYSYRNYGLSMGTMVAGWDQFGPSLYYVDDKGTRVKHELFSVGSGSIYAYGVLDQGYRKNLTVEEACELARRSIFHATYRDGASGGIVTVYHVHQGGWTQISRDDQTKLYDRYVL
The experiment in a line: Trypanosoma cruzi proteasome chymotrypsin-like activity (TcProtChymo) assay. Further: in the data most compounds retested in dose-response had high values. In kind it is functional. To be noted: 9.37 µM.

The species named for another experiment is Homo sapiens. As to the kind of experiment: To identify inhibition of the IFN signalling (Jak-Stat) pathway via expression of an eGFP reporter gene under the control of an IFN-stimulated response element (ISRE) containing MxA promoter. As to conditions: 30 µM. In kind it is functional. A general note: Reporter assays use an easily measured gene product as a stand-in for the process of interest.

Experiment [7] deals with T4, Tyrosyl-tRNA synthetase, putative (Trypanosoma cruzi (strain CL Brener)) (UniProt Q4DSP6).
T4 sequence (whole entry): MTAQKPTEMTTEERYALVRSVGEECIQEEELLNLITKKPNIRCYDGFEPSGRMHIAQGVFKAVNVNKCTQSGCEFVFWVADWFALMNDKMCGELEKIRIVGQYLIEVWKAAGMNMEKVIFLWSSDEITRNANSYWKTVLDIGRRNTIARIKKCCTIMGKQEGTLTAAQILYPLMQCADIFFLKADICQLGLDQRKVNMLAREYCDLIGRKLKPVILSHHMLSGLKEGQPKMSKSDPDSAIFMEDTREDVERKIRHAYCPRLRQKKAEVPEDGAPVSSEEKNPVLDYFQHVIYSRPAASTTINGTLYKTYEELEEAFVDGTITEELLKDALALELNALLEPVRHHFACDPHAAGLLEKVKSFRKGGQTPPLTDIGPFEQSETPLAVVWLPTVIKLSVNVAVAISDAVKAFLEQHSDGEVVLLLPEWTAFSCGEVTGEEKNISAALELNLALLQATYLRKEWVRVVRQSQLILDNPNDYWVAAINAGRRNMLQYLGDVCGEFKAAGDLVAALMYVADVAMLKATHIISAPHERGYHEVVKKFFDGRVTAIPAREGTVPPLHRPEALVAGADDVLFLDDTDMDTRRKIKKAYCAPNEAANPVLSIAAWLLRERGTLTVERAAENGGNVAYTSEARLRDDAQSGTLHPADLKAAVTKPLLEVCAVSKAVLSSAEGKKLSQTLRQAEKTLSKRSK
As to the kind of experiment: Trypanosoma cruzi tyrosyl tRNA synthetase (TcYRS) _High Tyrosine SOP. Further: in the data most compounds retested in dose-response had high values. As to conditions: 30 µM. In kind it is functional.

Experiment [8] addresses T4, Tyrosyl-tRNA synthetase, putative (Trypanosoma cruzi (strain CL Brener)). As to the kind of experiment: Trypanosoma cruzi tyrosyl tRNA synthetase (TcYRS) SOP. In kind it is functional. As to conditions: 30 µM.
The target of experiment [9] is Chromo domain-containing protein 1 (Saccharomyces cerevisiae (strain ATCC 204508 / S288c) (Baker's yeast)) (UniProt P32657). As to the kind of experiment: ScCHD-1 Enzyme Inhibition Assay. Further: in the data most compounds retested in dose-response had high values. Format: functional. As to conditions: 30 µM.
Chromo domain-containing protein 1 (Saccharomyces cerevisiae (strain ATCC 204508 / S288c) (Baker's yeast)), sequence (P32657 whole entry, the tested form may be a part): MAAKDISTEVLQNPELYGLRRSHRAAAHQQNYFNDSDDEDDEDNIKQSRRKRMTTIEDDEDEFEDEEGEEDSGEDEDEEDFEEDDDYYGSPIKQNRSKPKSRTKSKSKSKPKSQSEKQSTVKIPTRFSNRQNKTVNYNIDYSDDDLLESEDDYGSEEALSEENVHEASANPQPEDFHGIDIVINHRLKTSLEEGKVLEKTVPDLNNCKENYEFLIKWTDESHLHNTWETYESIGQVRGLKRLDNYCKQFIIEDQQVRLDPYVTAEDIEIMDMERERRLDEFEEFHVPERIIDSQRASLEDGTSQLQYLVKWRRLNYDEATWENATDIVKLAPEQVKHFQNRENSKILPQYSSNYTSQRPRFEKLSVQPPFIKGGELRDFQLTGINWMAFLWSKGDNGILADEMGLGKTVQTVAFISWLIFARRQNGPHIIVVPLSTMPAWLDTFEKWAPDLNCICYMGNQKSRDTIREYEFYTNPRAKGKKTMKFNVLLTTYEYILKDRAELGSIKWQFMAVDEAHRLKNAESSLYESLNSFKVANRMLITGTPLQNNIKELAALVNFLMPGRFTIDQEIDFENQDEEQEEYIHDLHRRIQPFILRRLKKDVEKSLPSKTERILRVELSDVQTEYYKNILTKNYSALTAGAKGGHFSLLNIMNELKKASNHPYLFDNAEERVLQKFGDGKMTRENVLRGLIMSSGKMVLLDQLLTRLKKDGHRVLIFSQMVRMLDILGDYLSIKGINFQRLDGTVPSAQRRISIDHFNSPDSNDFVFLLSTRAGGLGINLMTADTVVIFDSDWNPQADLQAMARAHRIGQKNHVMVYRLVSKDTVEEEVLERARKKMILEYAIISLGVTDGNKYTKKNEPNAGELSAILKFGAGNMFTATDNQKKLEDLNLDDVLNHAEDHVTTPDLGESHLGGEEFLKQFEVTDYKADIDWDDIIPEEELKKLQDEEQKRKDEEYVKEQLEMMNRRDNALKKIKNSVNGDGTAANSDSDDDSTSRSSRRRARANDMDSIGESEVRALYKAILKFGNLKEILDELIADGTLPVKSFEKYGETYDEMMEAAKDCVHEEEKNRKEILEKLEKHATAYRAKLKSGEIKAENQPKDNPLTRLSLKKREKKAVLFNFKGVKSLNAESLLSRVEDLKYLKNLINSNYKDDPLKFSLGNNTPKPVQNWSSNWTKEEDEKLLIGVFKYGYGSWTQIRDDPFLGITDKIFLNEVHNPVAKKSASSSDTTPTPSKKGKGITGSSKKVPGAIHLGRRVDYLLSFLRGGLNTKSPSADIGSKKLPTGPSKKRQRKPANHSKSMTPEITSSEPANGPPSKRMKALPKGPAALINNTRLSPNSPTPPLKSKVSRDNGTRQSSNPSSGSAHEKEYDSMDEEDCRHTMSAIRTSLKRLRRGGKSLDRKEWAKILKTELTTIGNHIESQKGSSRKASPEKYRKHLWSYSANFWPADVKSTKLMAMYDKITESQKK

Molecules are shown by their SMILES. For some assays here: Results with a measured potency or affinity are listed apart.

Protein translocase subunit SecA (Escherichia coli (strain K12)), sequence (P10408 whole entry): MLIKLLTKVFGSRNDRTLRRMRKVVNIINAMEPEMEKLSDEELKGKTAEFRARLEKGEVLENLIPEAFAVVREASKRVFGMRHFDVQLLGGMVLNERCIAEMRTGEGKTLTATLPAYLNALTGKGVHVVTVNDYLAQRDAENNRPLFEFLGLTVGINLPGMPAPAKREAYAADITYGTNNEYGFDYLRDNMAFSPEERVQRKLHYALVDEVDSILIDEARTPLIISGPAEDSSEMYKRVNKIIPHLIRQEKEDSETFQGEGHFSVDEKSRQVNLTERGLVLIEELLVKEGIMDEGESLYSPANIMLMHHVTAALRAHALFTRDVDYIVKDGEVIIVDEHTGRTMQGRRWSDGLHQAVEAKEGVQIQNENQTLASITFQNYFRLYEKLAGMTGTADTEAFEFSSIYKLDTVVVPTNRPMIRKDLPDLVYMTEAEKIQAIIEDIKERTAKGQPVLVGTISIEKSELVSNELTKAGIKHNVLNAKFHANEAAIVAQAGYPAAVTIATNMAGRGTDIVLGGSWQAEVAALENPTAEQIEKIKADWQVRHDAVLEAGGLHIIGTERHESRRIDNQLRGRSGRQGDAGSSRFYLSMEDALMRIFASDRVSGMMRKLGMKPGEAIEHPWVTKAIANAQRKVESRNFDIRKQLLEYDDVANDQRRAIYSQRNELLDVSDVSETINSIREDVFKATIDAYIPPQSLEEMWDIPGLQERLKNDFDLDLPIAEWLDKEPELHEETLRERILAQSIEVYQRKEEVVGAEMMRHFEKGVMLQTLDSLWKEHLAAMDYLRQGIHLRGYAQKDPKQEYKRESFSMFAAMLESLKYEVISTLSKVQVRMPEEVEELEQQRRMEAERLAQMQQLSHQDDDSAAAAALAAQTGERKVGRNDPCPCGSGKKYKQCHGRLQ

For `CNC(=O)Nc1cc(-c2ccccc2C)nn1CCO`, the Percent Effect is -4.2% in [1]; 7.89% in [2]; -1.72% in experiment [3]; -9.84% in experiment [4]; -3.8% in the experiment with Trypanosoma cruzi; -5.92% in experiment [5]. The Percent Effect in experiment [6] is 17.2%; in the experiment filed under Homo sapiens, -9.47%; in experiment [7] it was 1.06%; in experiment [8], 0%; in experiment [9] it was -7.09%.
`Cc1nc(C(=O)N2CCCC(c3cccc(-n4ccnc4)n3)C2)co1` (stereo not given): the Percent Effect was -7.87% in [1]; 1.35% in experiment [2]; 2.78% in experiment [3]; 1.23% in experiment [4]; -5.34% in the experiment with Trypanosoma cruzi; -2.55% in experiment [5]. In addition, the Percent Effect in experiment [6] is 10.1%; in the experiment listed under Homo sapiens, 12.6%; in experiment [7], 0%; in experiment [8] it was 1.3%; in experiment [9], -6.74%.
In the case of `COCC(=O)N1CCCC1c1ccnc(Nc2cnccn2)n1` (stereo not given), the Percent Effect in [1] was -3.17%; in [2], 12.2%; in experiment [3], 9.2%; in experiment [4], 8.04%; with Trypanosoma cruzi, -0.395%; in [5] it was 0.232%. In addition, the Percent Effect in [6] was 10.3%; in the experiment listed under Homo sapiens, -10.9%; in experiment [7], 12.9%; in experiment [8], 22.1%; in experiment [9], -7.89%.
`COCC(c1cccc(C(F)(F)F)c1)N(C)C(=O)c1ccncc1` (stereo not given): the Percent Effect in experiment [1] was -4.42%; in experiment [2] it was 21.1%; in experiment [3], -0.328%; in [4] it was -2.24%; in the experiment with Trypanosoma cruzi it was 8.46%; in experiment [5], -4.21%. Moreover, the Percent Effect in [6] is 23.2%; in the experiment filed under Homo sapiens, 26.2%; in [7], 8.33%; in experiment [8] it was 21.9%; in experiment [9], -14.7%.
`Cc1nc(CN2CCCn3c(nc(Cn4ccnc4)cc3=O)C2)cs1`: the Percent Effect was -3.95% in experiment [1]; 12% in experiment [2]; 7.35% in experiment [3]; 0.752% in [4]; -0.393% in the experiment on Trypanosoma cruzi; 1.23% in experiment [5]. Also, the Percent Effect is 5.36% in experiment [6]; -26.2% in the experiment listed under Homo sapiens; -1.06% in experiment [7]; 0% in experiment [8]; -4.76% in experiment [9].
With `Cc1ccc(NC(=O)N(C)Cc2cnn(C)c2)cc1OCC(F)F`, the Percent Effect is -9.52% in [1]; 2.7% in experiment [2]; -18.9% in experiment [3]; 28% in experiment [4]; 12.4% in the experiment on Trypanosoma cruzi; -11.2% in [5]. Besides, the Percent Effect in experiment [6] is 6.67%; in the experiment filed under Homo sapiens it was 11.9%; in experiment [7], 3.45%; in experiment [8], 23.5%; in experiment [9] it was -16.1%.
With `CCC1=N[C@@]2(CC[C@@H]3CN(Cc4ccccc4F)C[C@@H]32)C(=O)N1CC`, the Percent Effect was -5.1% in experiment [1]; 0% in [2]; -2.64% in experiment [3]; -1.67% in [4]; -1.17% in the experiment with Trypanosoma cruzi; 12.5% in experiment [5]. Further, the Percent Effect in [6] is 18.7%; in the experiment listed under Homo sapiens it was 5.93%; in experiment [7], 12.9%; in experiment [8], 18.3%; in [9], -6.7%.
Regarding `CC(NC(=O)C1=NN(C)C(=O)CC1)c1ccc(Cl)cc1Cl` (stereo not given), the Percent Effect in [1] is -2.53%; in [2] it was 16.4%; in experiment [3], 8.07%; in experiment [4], 9.9%; in the experiment with Trypanosoma cruzi, 2.74%; in experiment [5] it was 8.64%. Besides, the Percent Effect is 11.9% in experiment [6]; 16.3% in the experiment filed under Homo sapiens; 2.15% in [7]; 20% in experiment [8]; -7.04% in experiment [9].
Consider `O=S(=O)(NCC1CCN(c2cnccn2)CC1)c1c(F)cccc1F`, for which the Percent Effect in experiment [1] is 0.613%; in [2] it was 5.2%; in experiment [3], -0.808%; in experiment [4], -3.89%; in the experiment with Trypanosoma cruzi, -5.82%; in experiment [5] it was 9.68%. The Percent Effect is 5.74% in experiment [6]; 8.19% in the experiment filed under Homo sapiens; 3.17% in experiment [7]; 6.41% in experiment [8]; -7.48% in [9].
Regarding `CN(CCc1ccccc1)Cc1cc(C(=O)N2CCN(C)C(=O)C2)no1`, the Percent Effect is -3.15% in experiment [1]; 19.2% in experiment [2]; -1.8% in experiment [3]; 11% in [4]; 1.19% in the experiment on Trypanosoma cruzi; -6.79% in experiment [5]. Moreover, the Percent Effect in experiment [6] is 19.3%; in the experiment filed under Homo sapiens, 5.79%; in experiment [7], 7.29%; in [8], 23.5%; in [9], -7.74%.
